# Several values for one entry are separate records, joined by “and”; a condition that tells them apart may be missing. Equal values may be shown once. Among all 16,000 compounds or so, about 5,800 (36%) were called active. About 23% were inconclusive and are not listed. Calls come from the whole dose curve; as a rule, active = well fitted curve in the direction sought with a large enough effect; inconclusive = small, poorly fitted or top-dose-only effect, or effect the other way; inactive = no such curve, though single readings can be large or run the other way. Some of the results follow.
# Target: Cytochrome P450 2C19 (Homo sapiens) (UniProt P33261)
# Sequence (P33261 whole entry, looked up): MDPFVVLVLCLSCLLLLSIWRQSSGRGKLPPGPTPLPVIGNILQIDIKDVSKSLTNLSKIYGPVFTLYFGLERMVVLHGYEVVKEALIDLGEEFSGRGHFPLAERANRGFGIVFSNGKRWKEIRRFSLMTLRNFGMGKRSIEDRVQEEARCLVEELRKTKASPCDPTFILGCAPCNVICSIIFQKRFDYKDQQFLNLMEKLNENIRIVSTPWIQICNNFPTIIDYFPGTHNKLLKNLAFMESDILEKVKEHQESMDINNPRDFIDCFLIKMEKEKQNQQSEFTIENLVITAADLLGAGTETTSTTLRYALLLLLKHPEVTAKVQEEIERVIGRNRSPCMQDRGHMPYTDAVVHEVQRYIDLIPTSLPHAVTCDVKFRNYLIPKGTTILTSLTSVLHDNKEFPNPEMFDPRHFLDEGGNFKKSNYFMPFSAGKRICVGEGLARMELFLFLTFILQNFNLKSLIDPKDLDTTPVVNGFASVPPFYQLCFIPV
# Assay: Cytochrome panel assay with activity outcomes
# Conditions: recombinant CYP, pro-luciferin dealkylation, luminescence, p450-cyp2c19; series mostly up to 57.1 µM; activity, negative = inhibition: at the top concentration
# % is set by controls: 0 for no effect and ±100 for the full control effect.
Structure (SMILES),AC50,"activity, negative = inhibition"
COc1cccc([C@H]2Oc3ccc(OC)cc3/C(=N\O[C@@H]3O[C@H](COC(C)=O)[C@H](OC(C)=O)[C@H](OC(C)=O)[C@H]3OC(C)=O)[C@@H]2O)c1,–,14.8% [at 11.4 µM] (inactive)
NC([N-]/N=C/c1ccccn1)=[S]=[Fe].O=S(=O)(O)O,–,-35.2% [at 11.4 µM] (inactive)
COc1ccc(-c2noc(CCCC(=O)NCCc3ccccc3)n2)cc1OC,7.08 µM (active),–
O=C(O)CONC(=O)c1cc(OCC(F)(F)F)ccc1OCC(F)(F)F,–,14.7% (inactive)
CON(C)C(=O)c1nnc2c3ccccc3n(S(=O)(=O)c3ccc(C)cc3)c2n1,–,16% [at 11.4 µM] (inactive) and 19.4% [at 11.4 µM] (inactive)
COc1ccc(C=NC(CO)C(O)c2ccc([N+](=O)[O-])cc2)cc1 (stereo not drawn),–,-6.09% (inactive)
O[C@@H](c1cc(C(F)(F)F)nc2c(Cl)cc(Cl)cc12)[C@@H]1CCCCN1,–,-14.3% [at 11.4 µM] (inactive)
Cc1ccc(Cl)cc1N1CCN(S(=O)(=O)c2ccc3c(c2)OCCO3)CC1,3.98 µM (active),–
Cc1sc2ccccc2[n+]1CCC(=O)O,–,13.1% [at 11.4 µM] (inactive)
NC(=O)c1nnn(Cc2cc(Cl)c(C(=O)c3ccc(Cl)cc3)c(Cl)c2)c1N,–,-30.1% [at 11.4 µM] (inactive)
Cc1ccccc1-c1cncnc1NC1CCNCC1,–,2.18% (inactive)
Cc1cc(CNC(=O)[C@@H]2C[C@H]2[C@@H](NP(=O)(c2ccccc2)c2ccccc2)c2ccccc2)nn1C,–,23.2% (inactive)
O=C(Nc1ccccc1-c1nc2ccccc2[nH]1)c1ccc(S(=O)(=O)N2CCCCC2)cc1,2.51 µM (active),–
CCOC(=O)C1=C(C)NC2=C(C(=O)C(C(=O)OCC)C(c3ccc(OC)cc3)C2)C1c1ccccn1 (stereo not drawn),20 µM (active),–
Cc1nc2cnc(Oc3ccccc3)nc2n(C)c1=O,–,-44.4% (inactive)
O=C(NCCC[N+]1=CC=N[C@H]1c1ccccc1)N1CCCc2nc(-c3ccc(Br)cc3)ccc21,–,-32% [at 11.4 µM] (inactive)
Cc1cc2ccccc2nc1SCC(=O)Nc1nc(-c2ccccc2)cs1,–,-7.04% (inactive)
CCN(CC)C(=O)C1CCCN(c2ccc([N+](=O)[O-])cc2/C=N/NC(=O)c2ccc([N+](=O)[O-])cc2)C1 (stereo not drawn),14.1 µM (active),–
O=C(NCCCN1CCc2ccccc2C1)C1CCN(S(=O)(=O)N2CCCC2)CC1,–,-24.9% (inactive)
COc1ccccc1CN1CCCC2(CCN(C(C)=O)CC2)C1,–,-44.6% (inactive)
Cn1nccc1C(=O)Nc1ccc(Cl)cc1,31.6 µM (active),–
O=C(N/N=C(\c1ccccc1)c1cccnc1)C(O)(c1ccccc1)c1ccccc1,–,-19.4% (inactive)
COc1ccc2cc(C)c3nnc(SCC(=O)Nc4nc(-c5ccccc5)cs4)n3c2c1,5.01 µM (active),–
CN(CCc1ccccn1)Cc1ccc(Cl)cc1Cl,0.447 µM (active),–

Structure (SMILES),AC50,"activity, negative = inhibition"
N#CCCn1c(=O)c(-c2ccc(F)cc2)nc2cnc(Oc3cccc(Cl)c3)nc21,–,24.7% (inactive)
COC(=O)C/C=C\[C@@H](C)[C@@H](/C=N\O[C@@H](C)CN1CCCc2nc(C)c(C)cc21)NS(=O)(=O)c1ccc(C)cc1,–,-27.4% [at 11.4 µM] (inactive)
COc1ccc2[nH]cc(CCNc3ncnc4ccc(-c5ccc(C(=O)N(C)C)cc5)cc34)c2c1,7.94 µM (active),–
CCOC(=O)C(C)Sc1nnc(CNC(=O)c2ccc(OC)cc2)n1C1CCCCC1 (stereo not drawn),5.01 µM (active),–
Cc1cc(Cn2cnc3c2C[C@@H](C(=O)O)N(C(=O)C(c2ccccc2)c2ccccc2)C3)ccc1N(C)C,1.58 µM (active),–
CC1CCN(CCc2nc3cc(NC(=O)NC4CCCCC4)ccc3n2C)CC1,–,-5.62% (inactive)
O=C(O)Cc1nn(Cc2ccc(Br)cc2F)c(=O)c2ccccc12,–,-24.3% (inactive)
Cn1c(=O)c(-c2cccs2)nc2cncnc21,–,-45.6% (inactive)
C[C@](N)(Cc1ccc(O)c(O)c1)C(=O)O,–,26% (inactive)
Cc1cc(C(C)(C)CC(C)(C)C)ccc1OCCOCC[N+](C)(C)Cc1ccccc1,–,-43.6% [at 25.6 µM] (inactive)
O=C(CNC1CCCCCC1)Nc1ccccc1N1CCCCC1,4.47 µM (active),–
Cc1nc2ncnn2c(C)c1CCC(=O)Nc1ccc(S(=O)(=O)N2CCCCCC2)cc1,–,-27.7% (inactive)
Cc1ccccc1N1CCN(S(=O)(=O)C[C@@]23CC[C@H](C[C@H]2NC(=O)[C@@H](N)CCS(C)(=O)=O)C3(C)C)CC1,–,-31.2% (inactive)
CCCNC(=O)OC[C@@H]1O[C@H](CCO/N=C(\C)CCN2CCc3nc(CC)c(CC)cc3C2)C=C[C@@H]1Oc1ccc(OC)cc1,–,-24.5% [at 11.4 µM] (inactive)
Cn1c(CC(=O)Nc2ccc(Cl)c(Cl)c2)nnc1SCC(=O)N1CCN(c2ccccc2)CC1,14.1 µM (active),–
Cc1ccc(C)c(/C(O)=C2\C(=O)C(=O)N(Cc3cccnc3)C2c2cccnc2)c1 (stereo not drawn),–,-0.22% (inactive)
C=CCNc1sc(C(=O)c2ccc(C)cc2)c(N)c1C#N,7.08 µM (active),–
Cc1ccc(-c2csc3ncnc(NCCN4CCOCC4)c23)cc1,11.2 µM (active),–
Cc1ccc(S(=O)(=O)N(CC(=O)N/N=C/c2ccc(F)cc2)c2cccc3cccnc23)cc1,1.12 µM (active),–
CN1C(=O)/C(=N\OC(=O)c2cccc3ccccc23)c2ccccc21,8.91 µM (active),–
Clc1ccccc1-c1nccc(-n2ccnc2)n1,2.51 µM (active),–
C/C=C\C1=C(CO)C(=O)C2O[C@]2(CC=C(C)C)C1=O (stereo partly drawn),–,-25.8% [at 11.4 µM] (inactive)
CC(C)c1ccc(/C=N/NC(=O)CN(c2cccc(Cl)c2Cl)S(C)(=O)=O)cc1,15.8 µM (active),–
COCCN1CN=C(Nc2nc3ccccc3o2)NC1,inactive,–

Structure (SMILES),AC50,"activity, negative = inhibition"
COCC(=O)N1CCC2(CCCN(C(=O)Nc3cccc(C#N)c3)C2)CC1,–,16.8% (inactive)
CC(C)(C)NC[C@@H](O)c1ccc(O)c(CO)n1,–,27.5% [at 11.4 µM] (inactive)
COc1ccc(NC(=O)N2CCCC3(CCN(C(=O)c4cc(C(F)(F)F)cc(C(F)(F)F)c4)CC3)C2)cc1,–,-35.4% (inactive)
COC(=O)c1ccc(CSc2nc3cc(Cl)ccc3s2)o1,3.16 µM (active),–
COc1ccc2nc(C)cc(SCC(=O)NNC(=O)COc3ccc(C)cc3)c2c1,3.16 µM (active),–
Cn1c(=O)n(C)c2cc(S(=O)(=O)O)ccc21,–,-14.7% (inactive)
NS(=O)(=O)c1cc2c(cc1Cl)N[C@@H](CC1CCCC1)NS2(=O)=O,–,-18.8% [at 25.6 µM] (inactive)
CCOC(=O)c1c(C)c(C(=O)NCCN2CCOCC2)c(C)n1CC,–,-10% (inactive)
C1CCC(N=C(NC23CC4CC(CC(C4)C2)C3)N2CCOCC2)CC1,–,28.2% (inactive)
Cc1ccc(C)c(NC(=O)C2C3CCCC2C3c2ccccc2)c1 (stereo not drawn),–,-1.2% (inactive)
Nc1ccc(Nc2ccccc2)cc1,10 µM (active),–
Nc1ccc(CCNc2ncnc3c2ncn3[C@@H]2O[C@@H](CO)[C@H](O)[C@@H]2O)cc1,–,-1.06% (inactive)
COc1ccc2[nH]cc(CCNc3ccnc(-c4cccc(NS(C)(=O)=O)c4)n3)c2c1,10 µM (active),–
OCCNc1nc(SCc2ccccc2)nc2sc3c(c12)CCC3,2.82 µM (active),–
CCOc1ccc(/C=C/C2=Cc3c(sc(NC(=O)CSc4n[nH]c(N)n4)c3C#N)C(C)(C)C2)cc1,10 µM (active),–
CCCCCC1=C2CNC(Cc3ccccc3)(C(=O)OC)C=C2C(C)C1=O (stereo not drawn),6.31 µM (active),–
CN(C)CCNC(=O)Cn1nc(-c2ccc(Cl)cc2)ccc1=O,–,-7.39% (inactive)
C[N+](C)(C)c1ccc([C@H](N)C(=O)O)cc1,–,-19.4% [at 11.4 µM] (inactive)
Cc1cc(C(=O)N[C@H](c2ccccc2)[C@@]2(C)C[C@@H]2[C@@H](C)C(=O)Nc2ccc3ccccc3c2)n(C)n1,15.8 µM (active),–
Cc1noc(C)c1-c1ccc2ncnc(NCCN3CCOCC3)c2c1,–,-20.8% (inactive)
O=C(O)[C@H](Cc1ccc(O)c([N+](=O)[O-])c1)N1C(=O)c2ccccc2C1=O,–,26.2% [at 11.4 µM] (inactive)
CC(C)NC(=O)N1CCCC2(CCN(C(=O)c3ccncc3)CC2)C1,–,-9.81% (inactive)
Cc1ccc(CNCC(O)(c2ccc(F)cc2)c2ccc(F)cc2)cc1,11.2 µM (active),–
CCC/C=C(\CCC)C(NS(=O)(=O)c1cccs1)c1ccc(C(=O)OC)cc1 (stereo not drawn),0.794 µM (active),–

Structure (SMILES),AC50,"activity, negative = inhibition"
Cc1ccc(C(=O)COC(=O)c2ccccc2N2C(=O)C3C4CCC(C4)C3C2=O)cc1C (stereo not drawn),14.1 µM (active),–
c1ccc2cc(C3=NCCN3)ncc2c1,–,-35.7% (inactive)
CC(C(=O)Nc1ccccc1Sc1ccccc1)N(c1ccccc1)S(C)(=O)=O (stereo not drawn),4.47 µM (active),–
CC(NC(=O)CN1CCCC1)C12CC3CC(CC(C3)C1)C2 (stereo not drawn),15.8 µM (active),–
CCn1c(-c2ccc(N(C)C)cc2)nc2ccccc21,39.8 µM (active),–
CC[N+](C)(CC)CCC[n+]1c(-c2ccccc2)c2cc(N)ccc2c2ccc(N)cc21,1.58 µM (active),–
COc1ccc(C(=O)Nc2cc(OC)cc(OC)c2)cc1,2.51 µM (active),–
O=S(Cc1cc(Oc2ccccc2)nc(-c2ccccc2)n1)c1ccccc1 (stereo not drawn),2.82 µM (active),–
COc1cccc2c1C(=N)c1c(O)c3c(c(O)c1C2=O)C[C@](O)(C(C)=O)C[C@@H]3O[C@H]1C[C@H](N)[C@@H](O)[C@H](C)O1,–,-44.3% [at 11.4 µM] (inactive)
COc1cccc(Cn2c(=O)c(-c3ccc(Cl)cc3)nc3cnc(N4CCNCC4)nc32)c1,25.1 µM (active),–
Cc1c(C(=O)Nc2ccc(OCc3ccccc3)cc2)cccc1[N+](=O)[O-],–,42.2% (inactive)
Cc1noc(C)c1-c1nccc(Nc2ccc(F)cc2)n1,3.98 µM (active),–
O=C(c1cccc(F)c1)N1CCC2(CC1)CN(C(c1ccccc1)c1ccccc1)C2,–,18.4% (inactive)
COc1ccc(-n2c(-c3cnccn3)n[nH]c2=S)cc1,–,-4.23% (inactive)
COc1ccc2nccc(SCC(=O)O)c2c1,–,-14.8% [at 11.4 µM] (inactive)
COc1cccc(-c2nc(NCc3ccccc3)c3ccccc3n2)c1,3.98 µM (active),–
CCCCOC(=O)Nc1ccccc1C(=O)OC,14.1 µM (active),–
O=C(Oc1ccc2c(c1)CN(Cc1ccccc1)CO2)c1ccccc1,–,-25.4% [at 11.4 µM] (inactive)
CC[C@@]1(O)C(=O)OCc2c1cc1n(c2=O)Cc2cc3c(CN(C)C)c(O)ccc3nc2-1,–,-16.8% [at 11.4 µM] (inactive)
CCn1c(SCC(=O)Nc2ccccc2C(=O)OC)nnc1-c1ccc(N)cc1,0.178 µM (active),–
CCOc1ccc(-n2c(SCC(=O)Nc3ccc(OC)cc3)nc3c(c2=O)SCC3)cc1,7.08 µM (active),–

# Source: PubChem BioAssay AID1851 (National Center for Advancing Translational Sciences (NCATS), 2009)
